In PubChem BioAssay (NCATS) one finds Potency data, which are given here for 15 compounds.

Results filed as inconclusive are left out. A call without a number means that no potency is given here. Calls of active or inactive are those of the source. Calls come from the whole dose curve; as a rule, active = well fitted inhibition curve with a large enough effect; inconclusive = small, poorly fitted or top-dose-only effect; inactive = no such curve, though single readings can be large or run the other way.

This experiment can be described thus: S16 Schwann cell PMP22 intronic element firefly luciferase assay (AID 624032). Note: nearly all actives have a fitted effect of over 30% in size. To be noted: S16 rat Schwann cells, PMP22 element FLuc, 24 h; series mostly up to 57.5 µM. In outline: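 Rat S16 Schwann cells stably carrying firefly luciferase driven by a PMP22 intronic element, in 10% FBS, treated 24 h at 37 C. ONE-Glo luminescence normalized to PTC124 control and DMSO (0%); curves classed by r2, magnitude and activity.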
`CCCC1CCCCN1` (stereo not given): the Potency result is “inactive”.

Take `NP(N)(=O)NC(=O)c1ccc(F)cc1`: the Potency entry is “inactive”.

Regarding `CN1CCN(C(=O)O[C@H]2c3nccnc3C(=O)N2c2ccc(Cl)cn2)CC1`, the Potency entry is “inactive”.

For the compound `FC(F)(F)c1cccc(C2=CCN(CCc3ccc4ccccc4c3)CC2)c1`, the Potency entry is “inactive”.

`O=C(NC(O)C(Cl)(Cl)Cl)NC(O)C(Cl)(Cl)Cl` (stereo not given): the Potency entry is “inactive”.

`Clc1cccc(N2CCNCC2)c1`: the Potency result was “inactive”.

With `CCN(C(C)=O)c1cccc(-c2ccnc3c(C#N)cnn23)c1`, the Potency entry is “inactive”.

Turning to `CN1C(=S)CN=C(c2ccccc2)c2cc(Cl)ccc21`, the Potency result is “inactive”.

Take `C=C1CC[C@@]2(O)[C@H]3Cc4ccc(O)c5c4[C@@]2(CCN3CC2CC2)[C@H]1O5`: the Potency entry is “inactive”.

Regarding `CC(=O)Nc1cc([As](=O)(O)O)ccc1O`, the Potency result is “inactive”.

Take `CC1NCCOC1c1ccccc1` (stereo not given): the Potency result was “inactive”.

For `CC(C)(N)Cc1ccc(Cl)cc1`, the Potency result was “inactive”.

For `CCC(C(N)=O)N1CCCC1=O` (stereo not given), the Potency entry was “inactive”.

For `CC(C)NCC(O)c1ccccc1Cl` (stereo not given), the Potency entry was “inactive”.

In the case of `CN(C)CCc1ccc(O)cc1`, the Potency result is “inactive”.
